# DT40 TDP1 no CPT: qHTS for Inhibitors of human tyrosyl-DNA phosphodiesterase 1 (TDP1): qHTS in cells in absence of CPT | 15% of 420,000 active | DT40 Tdp1-/- hTDP1 cells, no CPT, ATP luminescence, 48 h | Potency, µM (highest dose often 46.2 µM), for inactives: at the highest dose activity change, negative = growth inhibition, usual class: inhibitors | AID 686978, 2013; further: potency means the concentration at half of the fitted maximal effect; nearly all actives have a fitted effect of over 55% in size
#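 No-CPT arm: Tdp1-/-;hTDP1 DT40 cells (400/well) plus compounds, incubated ≥48 hr at 37 °C. Readout CellTiter-Glo luminescence.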
# ELG1 repair inh: blocks ELG1-dependent DNA repair in HEK293T cells; HEK293T ELG1-luciferase reporter, luminescence, 16 h; DNA damage induced by 5-fluorouridine; Potency, µM (titrated, usually from 46.1 µM), without a hit: at the highest dose activity change, negative = inhibition, actives largely listed as inhibitors; 2.3% of 330,000 active; AID 504467; further: potency means the concentration at half of the fitted maximal effect; nearly all actives have a fitted effect of over 55% in size
#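 5-Fluorouridine DNA damage + compound/DMSO, 2,000 cells/well, 16 h, 37 °C/5% CO2. ONE-Glo, 30 min RT, luminescence. Readout = decrease in reporter signal.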
# HT1080NT lethal: kills 2HG-producing HT-1080-NT fibrosarcoma cells; HT-1080-NT fibrosarcoma viability, CellTiter-Glo ATP luminescence, 48 h; Potency, µM (highest dose often 46.1 µM), for the others: at the top dose activity, negative = less viability, actives largely listed as cytotoxic; 1.6% of 360,000 active;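 further: NT is the 2HG producing partner of a matched IDH1 knockdown line; potency means the concentration at half of the fitted maximal effect; 0% = DMSO-treated cells and -100% = media-only wells without cells; nearly all actives have a fitted effect of over 55% in size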
#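 Compounds were tested in concentration-response format on HT-1080-NT cells for 48 hours at 37 degrees C. Cell viability came from CellTiter-Glo luminescence; curves were classified by r2, response magnitude and activity.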
# HT1080 IDH1KD tx: kills HT-1080 cells with IDH1 knockdown | Potency, µM (doses to about 46.1 µM), without a hit: at the top dose activity, negative = toxicity, actives largely listed as cytotoxic | 2% of 360,000 active | HT-1080 IDH1 knockdown viability, ATP luminescence, 48 h;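 further: potency means the concentration at half of the fitted maximal effect; 0% = DMSO wells and -100% = cell-free medium wells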
#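 Luminescent ATP read-out (CellTiter-Glo, 10 min at room temperature) after 48 h compound exposure at 37 °C gave viability of IDH1-knockdown HT-1080 cells. Activity was normalised to DMSO and cell-free wells, then fitted as concentration-response curves.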
# DT40 TDP1 CPT: DT40-hTDP1 cell growth loss with CPT. 12% of 420,000 active. Potency, µM (doses to about 46.2 µM), for the others: top-dose activity change, negative = growth inhibition, hits mostly inhibitors. chicken DT40 Tdp1-/-;hTDP1 cells + 20 nM CPT, ATP luminescence, 48 h; further: potency means the concentration at half of the fitted maximal effect; nearly all actives have a fitted effect of over 55% in size
#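 Chicken DT40 Tdp1-/- cells complemented with human TDP1, 400 cells/well, exposed to compounds plus 20 nM camptothecin for at least 48 h at 37 C; viability read as ATP content by CellTiter-Glo luminescence.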
# IL-1B inflam inh: inflammasome signaling inhibition, IL-1 beta readout | AID 743279 | THP-1 LPS/ATP IL-1B secretion, AlphaLISA, 16 h; hits give low values | 4.7% of 360,000 active | activity change, % at 57.5 µM; in the data active means activity change below about -50%; inconclusive means mostly about -30% to -49%
#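 THP-1 cells pretreated 1 hr with compounds (up to 57.5 uM final), then stimulated with LPS (250 ng/mL final) plus ATP (1.25 mM final); secreted IL-1B measured by AlphaLISA after 16 hr, decreased signal indicating inhibition.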
# An asterisk follows results filed as active; i = inactive; u = inconclusive; x = no result given; [ ] = remark or other dose. The list is not random: actives were taken first. Their share in the collection is about 19%. Unless noted, the call rests on the fitted dose curve; in most records, active means well fitted curve in the direction sought with a large enough effect; inconclusive means small, poorly fitted or top-dose-only effect, or another doubt; inactive means no such curve, though single readings can be large; an effect the other way counts as inactive or inconclusive. Unless noted, on the % scale 0 is the no-effect control and ±100 the full control effect.
SMILES,DT40 TDP1 no CPT,ELG1 repair inh,HT1080NT lethal,HT1080 IDH1KD tx,DT40 TDP1 CPT,IL-1B inflam inh
COC(=O)c1c(SCC(=O)NC2CCCCC2)[nH]c2ccccc2c1=O,u,9%,8%,-7%,14%,10
Cc1ccc(OCC(=O)Nc2ccc3nc(SCCOc4ccccc4)sc3c2)cc1,10µM*,x,x,x,u,x
Cc1ccc(Cn2cc(CCC(=O)NC3CCCCC3)c3ccccc32)cc1,15µM*,x,x,x,u,x
O=C(C1CCN(Cc2ccccc2O)CC1)N1CCN(Cc2ccc3c(c2)OCO3)CC1,1%,-2%,0%,-10%,-1%,-17
CCN1C(N(C)C)=NC[C@@H]1Cc1ccccc1,-12%,1%,-2%,8%,0%,17
COc1ccccc1N(CC(O)COc1ccc(C)cc1)S(=O)(=O)c1ccccc1 (stereo not drawn),u,u,4%,-2%,-5%,-93*
Cc1nc2oc3c(NCc4ccccc4)ncnc3c2c2c1COC(C)(C)C2,18µM*,7.3µM*,-16%,-16%,u,u
COc1ccc(C(=O)NC(C(=O)OCC(=O)Nc2sccc2C(N)=O)C(C)C)cc1 (stereo not drawn),23µM*,u,-5%[9.24 µM],0%,u,-18
CCN(CC(=O)NC1CCS(=O)(=O)C1)Cc1nc2c(Br)cc(Br)cc2c(=O)[nH]1 (stereo not drawn),-1%,1%,-6%,-7%,20%,0
Cc1ccc(-c2nc3ccccn3c2Nc2ccccc2C)o1,16µM*,x,-12%,-4%,u,x
Cc1cccc(NC(=O)c2cc(S(=O)(=O)N(C)c3ccc(F)cc3)ccc2Cl)n1,8.2µM*,u,-6%,-11%,u,u
Cc1nc2ccc(S(=O)(=O)N(CC(=O)Nc3cccc(C)c3C)Cc3ccccc3)cc2s1,u,x,x,x,-18%,x
Cc1cc(C)c(C)c(S(=O)(=O)N2CCN(C(=O)c3ccccc3OCc3c(C)noc3C)CC2)c1C,18µM*,-26%,-2%,-28%,u,12
COc1ccc(C(=O)Nc2ccccc2C(=O)NCC2CCCO2)cc1 (stereo not drawn),u,-4%,8%,4%,u,-6
Cc1c(C(=O)NCC2COc3ccccc3O2)oc2ccc(S(=O)(=O)N(C)C3CCCCC3)cc12 (stereo not drawn),15µM*,-25%,-17%,-1%,u,-9
COc1ccc(C#Cc2cnc3c(c2)C(=O)N([C@@H](C)CO)C[C@@H](C)[C@@H](CN(C)CC2CCOCC2)O3)cc1,21µM*,x,-11%,-11%,18µM*,-17
CCCCCNC(=O)c1cccc(S(=O)(=O)N2CC3(C)CC2CC(C)(C)C3)c1 (stereo not drawn),u,u,-10%,-16%,u,-11
Cc1cc(N/N=C/c2cccc(Cl)c2)nc(NCc2ccccc2)n1,7.3µM*,17%,u,u,8.2µM*,-77*
CCN(CC)P(=O)(Nc1ccccc1Br)c1ccc(N(C)C)cc1NC(=O)c1ccco1 (stereo not drawn),23µM*,u,18%,-4%,29µM*,-7
O=C(NCCc1ccc(Cl)cc1)c1cnccn1,14%,u,9%,3%,1%,-1
COc1cc(/C=C(/C#N)C(=O)NCCCc2ccccc2)ccc1OCC(=O)O,8%,17%,15%,9%,9%,26
COc1ccc(C(=O)Nc2ccc(C(=O)c3ccccc3)cc2)cc1,-22%,x,u,u,-3%,32
Cc1ccc(OCCSCc2nnc(NC(=O)Nc3cccc(Cl)c3)s2)cc1,4.6µM*,u,u,u,4.6µM*,-4
Cn1cccc1-c1nc2ccc(NC(=O)c3ccccc3)cc2[nH]1,u,u,8%,5%,-28%,0
NS(=O)(=O)c1ccc(NC(=O)C2CCCN(S(=O)(=O)c3ccc(F)cc3)C2)cc1 (stereo not drawn),u,-23%,8%,1%,-11%,16
SMILES,DT40 TDP1 no CPT,ELG1 repair inh,HT1080NT lethal,HT1080 IDH1KD tx,DT40 TDP1 CPT,IL-1B inflam inh
COc1cc(C2CC(=O)Oc3cc(C)c(Br)c(C)c32)cc(OC)c1OC (stereo not drawn),u,6%,0%,-2%,21µM*,60
Cc1nc(N2CCN(c3ccccn3)CC2)c2c(C)c(C(=O)Nc3ccc(F)cc3Cl)sc2n1,21µM*,u,0%,0%,23µM*,u
Cc1nnc(NC(=O)c2cccc(S(=O)(=O)N3CCCC3)c2)s1,2%,-4%,-1%,9%,1%,i
CCN(CC)CCCNC1=C(Cl)C(=O)c2ccccc2C1=O,4.1µM*,u,u,21µM*,3.3µM*,-110*
COc1cccc(/C=C/c2nccc3ccccc23)c1OC,16µM*,x,x,x,u,x
O=C(C[C@H]1C[C@@H]2c3cc(NS(=O)(=O)c4ccccc4)ccc3O[C@@H]2[C@H](CO)O1)N1CCOCC1,-12%,x,16%,12%,-14%,8
O=C1CCc2cc(S(=O)(=O)NC(C(=O)Nc3ccc(F)cc3)c3ccccc3)ccc2N1 (stereo not drawn),-8%,x,x,x,u,x
CC(C)c1cccc(OCCN2CCCC2)c1,2%,-8%,8%,6%,16%,9
CCOC(=O)c1cnn(-c2cccc(F)c2)c1C1CCNCC1,-8%,x,x,x,-28%,x
CCc1ccc(/C=C2/C(=O)NC(=O)N2C(C)=O)cc1,-23%,u,0%,-1%,-6%,u
O=C(Cn1c(=O)c(CNc2ccccc2)cc2cc3c(cc21)OCCO3)Nc1ccccc1Cl,u,x,x,x,-121%,x
CN1/C(=C/C(=O)c2nc(S(C)(=O)=O)ncc2Cl)C(C)(C)c2ccccc21,0.46µM*,u,u,4.6µM*,0.58µM*,-100*
CCCOc1ccc(CNC(=O)C(CC)n2nc(C)c3sc4ccccc4c3c2=O)cc1 (stereo not drawn),23µM*,x,x,x,21µM*,x
COc1ccccc1-c1noc(CCCC(=O)Nc2cccc(C(F)(F)F)c2)n1,18µM*,x,x,x,u,x
O=C(/C=C/c1ccc([N+](=O)[O-])cc1)NCCc1ccccc1,u,8%,8%,12%,u,-9

# Screens from PubChem BioAssay.
